# Results as given in PubChem BioAssay (NCATS).
# Values joined by “and” are separate entries in the source; they are usually repeats but may differ in a detail not shown here. Equal values may be shown once. Results filed as inconclusive are left out. Entries that show only a call come without a potency. A number with no mark means an inactive call. Active and inactive are the calls of the source. Calls come from the whole dose curve; as a rule, active = well fitted curve in the direction sought with a large enough effect; inconclusive = small, poorly fitted or top-dose-only effect, or another doubt; inactive = no such curve, though single readings can be large; an effect the other way counts as inactive or inconclusive. Square brackets hold non-standard residues; d marks the D form. Peptide text beside a SMILES is read from it. PhLac = O=C(O)[CH](O)Cc1ccccc1; NMeV = CN[CH](C(=O)O)C(C)C
# Columns and labels:
# [1] = target: Cellular tumor antigen p53 (Homo sapiens) (UniProt P04637); experiment: Primary qHTS for small molecule compounds that upregulate eGFP-tagged delta133p53alpha (in N-terminal) cells. (AID 2060322); conditions: NCI-H358 eGFP-delta133p53alpha fluorescence, 24 h; activation: active compounds read high; note: nearly all actives have a fitted effect of over 75% in size; note: potency is the fitted concentration of half-maximal effect;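 for activation: cells pre-induced with doxycycline then dosed without doxycycline; series mostly up to about 56 µM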
# Method in brief: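 NCI-H358 cells pre-induced 24 h with 10 ng/ml doxycycline for eGFP-delta133p53alpha, plated dox-free and exposed 24 h at 37C to titrated compounds. Fixed, Hoechst-stained; gated GFP peak intensity by laser scanning cytometry, normalized to DMSO (0%) and 57.5 uM 5-azacytidine (100%).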
# [2] = target: Aldehyde dehydrogenase, mitochondrial (Homo sapiens) (UniProt P05091); experiment: qHTS for Inhibitors of the Aldehyde Dehydrogenase Family (ALDH2) Primary screen (AID 2061308); note: nearly all actives have a fitted effect of over 55% in size; note: potency is the fitted concentration of half-maximal effect
# [3] = target: Retinaldehyde dehydrogenase 3 (Homo sapiens) (UniProt P47895); experiment: qHTS for Inhibitors of the Aldehyde Dehydrogenase Family (ALDH1A3) Primary screen (AID 2061315)
# [4] = target: Retinal dehydrogenase 2 (Homo sapiens) (UniProt O94788); experiment: qHTS for Inhibitors of the Aldehyde Dehydrogenase Family (ALDH1A2) Confirmation screens (AID 2061314); note: nearly all actives have a fitted effect of over 65% in size; note: potency is the fitted concentration of half-maximal effect
# [5] = target: Aldehyde dehydrogenase 1A1 (Homo sapiens) (UniProt P00352); experiment: qHTS for Inhibitors of the Aldehyde Dehydrogenase Family (ALDH1A1) Confirmatory screens (AID 2061316); note: nearly all actives have a fitted effect of over 65% in size; note: potency is the fitted concentration of half-maximal effect
# [6] = target: Retinaldehyde dehydrogenase 3 (Homo sapiens) (UniProt P47895); experiment: qHTS for Inhibitors of the Aldehyde Dehydrogenase Family (ALDH1A3) Validation screen (AID 2061312); note: nearly all actives have a fitted effect of over 45% in size
# [7] = BET inhibitor-based combinations targeting novel dependencies in MECOM-rearranged (r) AML: MV-4-11 cell line (AID 2202233); note: nearly all actives have a fitted effect of over 45% in size; note: potency is the fitted concentration of half-maximal effect
# Method in brief: (§1)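 Cells were plated at 500 per well and exposed to each drug across an 11-point dose range for 48 hr at standard incubator conditions. Viability was read by CellTiter-Glo luminescence, and activity was expressed as AUC and per-cell-line Z-transformed AUC.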
# [8] = BET inhibitor-based combinations targeting novel dependencies in MECOM-rearranged (r) AML: UCSD-AML1 cell line (AID 2202235); note: series mostly up to about 46 µM; nearly all actives have a fitted effect of over 40% in size
# Method in brief: as §1
# [9] = BET inhibitor-based combinations targeting novel dependencies in MECOM-rearranged (r) AML: SET-2 cell line (AID 2202231); conditions: SET-2 AML cells viability, CellTiter-Glo luminescence, 48 h; viability: active compounds read low, series mostly up to about 46 µM; note: nearly all actives have a fitted effect of over 35% in size
# Method in brief: (§2)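 500 cells/well; 11-pt dose curve; 48 h, standard incubator; CellTiter-Glo luminescence after 15 min RT; DMSO/empty-well normalization; AUC plus Z-AUC (mean-centered within each line).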
# [10] = BET inhibitor-based combinations targeting novel dependencies in MECOM-rearranged (r) AML: HNT-34 cell line (AID 2202234); note: nearly all actives have a fitted effect of over 35% in size
# Method in brief: as §1
# [11] = BET inhibitor-based combinations targeting novel dependencies in MECOM-rearranged (r) AML: AML-191 cell line (AID 2202236; note: nearly all actives have a fitted effect of over 35% in size)
# Method in brief: as §2
# [12] = BET inhibitor-based combinations targeting novel dependencies in MECOM-rearranged (r) AML: AML-194 cell line (AID 2202237; note: nearly all actives have a fitted effect of over 40% in size)
# Method in brief: as §2
# Chain of Cellular tumor antigen p53 (Homo sapiens) (P04637 whole entry, looked up): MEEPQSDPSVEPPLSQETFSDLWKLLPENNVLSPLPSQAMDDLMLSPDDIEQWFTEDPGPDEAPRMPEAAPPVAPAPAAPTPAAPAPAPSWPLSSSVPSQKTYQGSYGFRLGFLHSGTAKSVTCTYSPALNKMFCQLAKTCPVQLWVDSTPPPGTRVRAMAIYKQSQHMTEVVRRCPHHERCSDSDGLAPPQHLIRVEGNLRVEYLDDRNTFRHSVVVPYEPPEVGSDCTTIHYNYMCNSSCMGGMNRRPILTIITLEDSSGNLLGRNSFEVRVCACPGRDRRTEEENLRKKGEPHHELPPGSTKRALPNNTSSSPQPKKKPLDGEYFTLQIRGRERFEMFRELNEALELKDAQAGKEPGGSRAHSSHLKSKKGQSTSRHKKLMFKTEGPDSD
smiles,measurement,setting,value
COC1C(CO)OC(n2cnc3c(=O)[nH]cnc32)C1O (stereo not drawn),activation,[1],-12.2%
same,Potency,[2],inactive
same,Potency,[3],inactive
C=C1C(=O)O[C@@H]2[C@H]1CC(=O)[C@H](C)[C@@](O)(C(=O)/C=C/C)[C@H]2OC(=O)C(C)CC (stereo partly drawn),Potency,[1],5.88 µM (active)
same,Potency,[2],inactive
same,Potency,[4],4.4 µM (active)
same,Potency,[3],inactive
same,Potency,[5],inactive
COc1ccc(C(=O)CC(=O)O)c2c1C=CC(C)(C)O2,activation,[1],23.2%
same,Potency,[2],inactive
same,Potency,[3],inactive
CC(C)C(C(=O)N1CCCC1C(=O)O)N(C)C(=O)C(O)Cc1ccccc1 (stereo not drawn) (H-[PhLac]-[NMeV]-Pro-OH; configuration not given here),activation,[1],22.3%
same,Potency,[2],inactive
same,Potency,[3],inactive
CC(C)(C)c1ccc(NC(=O)N2CCN(c3ncccc3Cl)CC2)cc1,activation,[1],-11.5%
same,Potency,[2],inactive
same,Potency,[3],inactive
Cc1ccc(CNc2ncnc3ccc(-c4ccc(CO)o4)cc23)o1,activation,[1],-4.46%
same,Potency,[2],inactive
same,Potency,[4],inactive
same,Potency,[3],inactive
same,Potency,[5],4 µM (active)
CC1CCC(=O)CC(SCC(O)C(=O)O)CCC(=O)O1 (stereo not drawn),activation,[1],-26%
same,Potency,[2],inactive
same,Potency,[3],inactive
CC[C@]12CCCN3CCc4c(n(c5ccccc45)C(=O)C1)[C@@H]32,Potency,[1],13.8 µM (active) and 10.7 µM (active)
same,Potency,[2],inactive
same,Potency,[3],inactive
CC1=CC(=O)C2C(C)(C)CCC[C@]2(C)[C@H]1CO (stereo partly drawn),activation,[1],-3.82%
same,Potency,[2],inactive
same,Potency,[3],inactive
CC1(O)CCCC2(C)C1CCC13CC(CO)C(CCC12)C3 (stereo not drawn),activation,[1],0%
same,Potency,[2],inactive
same,Potency,[3],inactive
CNC(=O)c1ccc2c(C(=Nc3cccc(CN(C)C)c3)c3ccccc3)c(O)[nH]c2c1,activation,[1],-0.477%
same,Potency,[2],inactive
same,Potency,[6],inactive
same,Potency,[7],1.66 µM (active)
same,Potency,[8],inactive
CC1CCC2C(C)(C)CC(C)(CO)C2(O)C1C(=O)O (stereo not drawn),activation,[1],15.3%
same,Potency,[2],inactive
same,Potency,[3],inactive
C=C1CC2C3(C)C(O)CC(=O)C(C)(C)C3C(OC(C)=O)C(OC(C)=O)C2(C)C2C(=O)OC(C)(C(=O)OC)C(=O)C12C (stereo not drawn),activation,[1],-16.8%
same,Potency,[2],inactive
same,Potency,[3],inactive
N#Cc1c(O)c2c(-c3ccc(-c4ccccc4O)cc3)csc2[nH]c1=O,activation,[1],4.35% and -11.5%
same,Potency,[2],17.8 µM (active)
same,Potency,[4],12.7 µM (active)
same,Potency,[3],inactive
same,viability,[9],120%
same,Potency,[7],inactive
same,Potency,[10],inactive
same,Potency,[8],inactive
same,Potency,[11],inactive
same,Potency,[12],inactive
O=S(=O)(c1ccc(Cl)cc1)N1CCN(c2ccnc3cc(Cl)ccc23)CC1,activation,[1],-12.5%
same,Potency,[2],inactive
same,Potency,[3],inactive
Nc1nc(O)c(C2=C3C(=Nc4ccccc43)C(=O)NCC2)[nH]1,activation,[1],-1.79%
same,Potency,[2],inactive
same,Potency,[3],inactive
C=C(C)C1CCC2(C(=O)O)CCC3(C)C(CCC4C5(C)C(C=O)C(O)C(C)(C)C5CCC43C)C12 (stereo not drawn),activation,[1],-19.8%
same,Potency,[2],inactive
same,Potency,[3],inactive
COc1cc(/C=C/C(=O)O)ccc1O[C@@H]1O[C@H](CO)[C@@H](O)[C@H](O)[C@H]1O[C@@H]1OC[C@](O)(CO)[C@H]1O,activation,[1],-13%
same,Potency,[2],inactive
same,Potency,[3],inactive
C=C1CCC2[C@](C)(CCC[C@]2(C)C(=O)O)[C@H]1CC/C(C)=C/C(=O)OC (stereo partly drawn),activation,[1],17.9%
same,Potency,[2],inactive
same,Potency,[3],inactive
CC(C)c1ccc(CC(=O)N2CCC[C@@H](c3cccc(OC(C)(C)C(=O)O)c3)C2)cc1,activation,[1],7%
same,Potency,[2],inactive
same,Potency,[3],inactive
CNC(C)C(=O)NC(C(=O)N1CCCC1C(=O)Nc1cccc2ncccc12)C(C)C (stereo not drawn),activation,[1],-21%
same,Potency,[2],inactive
same,Potency,[3],inactive
CC(C)[C@H]1CCC(CO)=C[C@@H]1/C=C(\CO)C(=O)O,activation,[1],-15.3%
same,Potency,[2],inactive
same,Potency,[3],inactive
COc1cc(O)cc2c1C(=O)OC(C)CCCCCCC2 (stereo not drawn),activation,[1],1.79%
same,Potency,[2],inactive
same,Potency,[4],inactive
same,Potency,[3],inactive
C=C(CO)C12OC1C1(C)C(=CC2=O)C(O)C(O)CC1C (stereo not drawn),activation,[1],17.9%
same,Potency,[2],inactive
same,Potency,[3],inactive
CCC[C@@H]1O[C@@H]2C[C@H]3[C@@H]4CCC5=CC(=O)C=C[C@]5(C)[C@H]4[C@@H](O)C[C@]3(C)[C@]2(C(=O)CO)O1,activation,[1],6.33%
same,Potency,[2],inactive
same,Potency,[3],inactive
COC(=O)Cc1cc2c(c([N+](=O)[O-])c1)N(C(=O)CC[C@H](N)C(=O)O)CC2,activation,[1],-7.67%
same,Potency,[2],inactive
same,Potency,[4],inactive
same,Potency,[3],inactive
